From PubChem BioAssay AID1159580 (chemical genetic matrix, 2015)
The whole screen tested about 5,500 compounds, of which about 2,000 (36%) were called active. About 18% were inconclusive and are not listed. Cut-off read from the data, not from the text of the source: active = normalized growth mostly below about 0.91 (no sharp cut-off); inconclusive = no clear call, values can overlap the other calls; inactive = mostly above about 0.92. The list shows a part of the results.

Test: chemical genetic growth profiling, strain panel (AID 1159580);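 note: tested at 20 µM; growth read once vehicle control cultures reached saturation at 30 °C; 1 = growth at the plate median or of vehicle wells; lower values mean less growth of the strain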
Details: S. cerevisiae deletion strains, growth OD

Measured: normalized growth

Ic1ccccc1CNC1C2CCN(CC2)C1C(c1ccccc1)c1ccccc1 (centres undefined)
inactive: locus YAL040C, strain CLN3, active compounds read low 0.998 | locus YCL061C, strain MRC1 (second series), active compounds read low 0.984 | locus YDR150W, strain NUM1, active compounds read low 0.996 | locus YDR363W, strain ESC2, active compounds read low 0.977 | locus YER002W, strain NOP16, active compounds read low 1.05 | locus YGR078C, strain PAC10, active compounds read low 1 | locus YMR263W, strain SAP30, active compounds read low 0.998 | locus YMR307W, strain GAS1, active compounds read low 0.989 | locus YNL175C, strain NOP13, active compounds read low 1.05 | locus YNL197C, strain WHI3, active compounds read low 1.07 | locus YNL224C, strain SQS1, active compounds read low 1.05 | locus YNL322C, strain KRE1, active compounds read low 1 | locus YOR083W, strain WHI5 (second series), active compounds read low 1.05 | locus YPL241C, strain CIN2, active compounds read low 0.998
